This is a sample that favours compounds with a hit; in the whole collection about 1.1% have one here.
GPT2 inh = blocks human glutamate pyruvate transaminase 2. Q8TD30. Recombinant GPT2, coupled pyruvate oxidase/HRP Amplex Red fluorescence. Potency, µM (highest dose often 57.7 µM), hits mostly inhibitors. actives 0.25% (n = 100,000); also: nearly all actives have a fitted effect of over 60% in size
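Fluorescence read-out: pyruvate from GPT2 turnover coupled to pyruvate oxidase, HRP and Amplex Red (0.2mM ThPP, 0.2U/mL PO and HRP, 50uM Amplex final). Substrates 250uM a-KG, 2mM L-alanine; enzyme 10ng/uL; 30 min RT.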
IP6K1 inh = blocks human inositol hexakisphosphate kinase 1; actives 0.81% (n = 140,000); activity change, % (series mostly up to about 58 µM); AID 1645851; IP6K1 kinase, ADP-Glo luminescence, 2 h; active compounds read low; Q92551; in the data active = activity change below about -25%
Target sequence (Q92551 whole entry, looked up): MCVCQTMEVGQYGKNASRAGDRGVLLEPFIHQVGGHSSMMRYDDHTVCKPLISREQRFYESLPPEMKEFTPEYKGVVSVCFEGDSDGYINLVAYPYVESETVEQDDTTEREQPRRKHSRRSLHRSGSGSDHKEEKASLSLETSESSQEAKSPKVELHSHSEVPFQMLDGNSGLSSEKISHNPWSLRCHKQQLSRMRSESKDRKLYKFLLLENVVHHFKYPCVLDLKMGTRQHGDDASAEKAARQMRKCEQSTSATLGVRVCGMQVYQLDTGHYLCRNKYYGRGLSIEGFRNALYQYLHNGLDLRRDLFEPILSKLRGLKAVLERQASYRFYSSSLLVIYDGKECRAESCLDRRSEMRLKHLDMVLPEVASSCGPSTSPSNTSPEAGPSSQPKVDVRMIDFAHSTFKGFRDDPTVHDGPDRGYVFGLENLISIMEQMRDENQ
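ADP-Glo luminescence measures ADP made by human IP6K1 during a 2 h RT reaction with ATP/IP6 (mix at 1.3 mM/130 uM); top library doses 57.5 and 19.1 uM final.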
SNCA viab count = counter-screen for SNCA expression inhibitors: cell viability | HEK-293-SNCA-luc viability, GF-AFC fluorescence, 24 h | Potency, µM (titrated, usually from 57.1 µM), actives largely listed as cytotoxic | actives 0.12% (n = 150,000); also: nearly all actives have a fitted effect of over 30% in size
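HEK-293-SNCA-luc cells (1500/well) plated 24 h, then exposed 24 h to a dilution series; GF-AFC added 30 min at 37C, fluorescence 405/540 nm; normalised to medium-only and DMSO wells, Hill fit.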
SNCA expr inh = SNCA gene expression inhibition. actives 0.17% (n = 140,000). HEK-293 SNCA-luciferase knock-in, luminescence, 24 h. Potency, µM (top dose mostly 57.2 µM), most hits filed as inhibitors; also: nearly all actives have a fitted effect of over 45% in size
IP6K1 inh cnf = human IP6K1 inhibition, confirmatory; recombinant IP6K1 kinase, ADP-Glo luminescence, 2 h; actives 13% (n = 1,200); Potency, µM (titrated, usually from 49 µM), actives largely listed as inhibitors; shares compounds with IP6K1 inh; also: nearly all actives have a fitted effect of over 65% in size
GPT2 conf = human alanine aminotransferase 2 inhibition, confirmatory; GPT2 enzyme, coupled Amplex Red pyruvate fluorescence; shares compounds with GPT2 inh; AID 1671187; Potency, µM, actives largely listed as inhibitors; actives 90% (n = 95)
Hits are given with their value; i = inactive; ? = inconclusive; nt = no result shown; ! = not active in a repeat; [ ] = remark or other dose. Unless noted, calls follow the shape of the dose curve; as a rule, active = well fitted curve in the direction sought with a large enough effect; inconclusive = small, poorly fitted or top-dose-only effect, or another doubt; inactive = no such curve, though single readings can be large; an effect the other way counts as inactive or inconclusive.

SMILES | GPT2 inh | IP6K1 inh | SNCA viab count | SNCA expr inh | IP6K1 inh cnf | others
NC(=O)c1ccc([N+](=O)[O-])cc1Cl | i | i | i | i | nt
Cc1[nH]c(/C=C2\C(=O)Nc3ccc(F)cc32)c(C)c1C(=O)NC[C@H](O)CN1CCOCC1 | i | i | i | nt | i
COc1ccc(Nc2nc(-c3c(C)noc3C)cc3cc(CN(C)C)oc23)cn1 | i | i | ? | i | nt
COc1ccc(Cn2c(C3CCN(C(=O)Cc4ccccc4Cl)CC3)n[nH]c2=O)cc1 | i | i | i | i | nt
Cc1ccc(S(=O)(=O)c2nc(-c3ccco3)oc2SCc2ccc(F)cc2)cc1 | nt | -28 | i | i | i
Cc1cccc(Cc2c(C)nc3nc(SCC(=O)NCc4ccc(F)cc4)nn3c2C)c1 | nt | -37 | i | i | ?
O=C(O)CCc1ccc(-c2ccccc2)n1-c1ccc(C(=O)O)cc1 | nt | -27 | i | i | i
Cc1cccc(C)c1-c1nnc2ccc(C(=O)N3CCN(C)CC3)cn12 | ? | i | i | i | nt
CCC(=O)c1cc(-c2ccc(Cl)cc2)n(-c2ccc(S(N)(=O)=O)cc2)c1C | i | -34 | i | nt | ?
NC(=O)Cc1c[nH]c2ncc(-c3cccc(O)c3)cc12 | i | -38 | i | i | ?
NC1(C(=O)N2CCCC(CCc3ccccc3F)C2)CCC1 (stereo unspecified) | i | i | i | i | nt
NC(=O)Cc1c[nH]c2ncc(-c3cccc(C(F)(F)F)c3)cc12 | i | -32 | i | i | ?
COCC(=O)NC1CCN(c2ccc3nnc(-c4ccccc4)n3n2)C1 (stereo unspecified) | nt | i | nt | nt | nt
CC1(C)CC[C@]2(C(=O)O[C@@H]3O[C@H](CO)[C@@H](O)[C@H](O)[C@H]3O)CC[C@]3(C)C(=CCC4[C@@]5(C)C[C@H](O)[C@H](O[C@@H]6OC[C@@H](O)[C@H](O)[C@H]6O)[C@@](C)(CO)C5CC[C@]43C)C2C1 (stereo partly specified) | i | i | i[12.5 µM] | nt | nt
Cc1cccc(NC(=O)c2oc3c(c2C)-c2[nH]ncc2CC3)c1C | nt | i | i | i | nt
Cc1ccc(S(=O)(=O)N2CCN(Cc3ccccc3Cl)CC2)cc1 | nt | -56 | i | i | i
CCC(=O)N1CCc2cc(OC)c(OC)cc2C1COc1ccc2c(C)cc(=O)oc2c1 (stereo unspecified) | nt | -31 | i | i | i
NC(=O)CCn1cc(CN(CCO)Cc2ccccc2F)c2ccccc21 | i | i | i | i | nt
Cc1ccc(NC(=O)c2oc3c(c2C)-c2[nH]ncc2CC3)c(Cl)c1 | nt | -45 | i | i | i
Cc1[nH]c(C=C2C(=O)Nc3ccc(S(=O)(=O)N(C)c4cccc(Cl)c4)cc32)c(C)c1C(=O)N1CCN(C)CC1 | i | nt | ? | i | nt
O=C(CCn1cncn1)N1CCC(c2nccn2Cc2cccnc2)CC1 | i[11.5 µM] | -38 | i | i | i
COCCNC(=O)c1ccc2oc(-c3ccncc3)nc2c1 | i | i | i | i | nt
Cn1c(=O)nc2n(-c3ccc(Cl)c(Cl)c3)c3cc(Cl)ccc3cc-2c1=O | nt | i | i | ? | nt
CC(NC(=O)c1cccc2c1CCN2C(=O)Nc1ccccc1)c1cccnc1 (stereo unspecified) | i | i | i | i | nt
O=Nc1c(-c2c(O)[nH]c3cc(Br)ccc23)[nH]c2ccccc12 | i | nt | 25µM! | i | 3.7µM
SMILES | GPT2 inh | IP6K1 inh | SNCA viab count | SNCA expr inh | IP6K1 inh cnf | others
Cc1cc(=O)oc2c(C=O)c(O)ccc12 | i | i | i | nt | nt
Fc1ccc(-c2noc(-c3nnn4c3COC(c3ccc(F)cc3)C4)n2)cc1 (stereo unspecified) | i | i | i | i | nt
Cc1ccc(CN(Cc2ccco2)C(=O)c2oc3c(C)c(C)ccc3c2C)cc1 | nt | -29 | i | i | ?
COc1cc(O)c2c(c1)/C=C/C[C@H](O)[C@H](O)C(=O)/C=C\C[C@H](C)OC2=O | i | -30 | 24µM | nt | ?
CC[C@H](CC#N)OC(=O)N[C@@H](C)c1cccc(NC(=O)Nc2ccc(-c3cnco3)c(OC)c2)c1 | i | -39 | ? | ? | ?
CC(C(=O)NCc1ccccc1Cl)n1ccc2cc(S(=O)(=O)N3CCCCC3)ccc21 (stereo unspecified) | nt | i | i | i | nt
CC(C)Cc1nn2c(=O)cc(COC(=O)c3ccccc3NC(=O)c3ccccc3)nc2s1 | nt | -28 | i | i | i
O=C(NC1CCN(c2ccnc3ccnn23)CC1)c1cncc(Br)c1 | i | i | i | ? | nt
CN(C)CC(=O)N1Cc2ccccc2CC2(CCCN(CC3CCNCC3)C2)C1 (stereo unspecified) | ? | i | i | i | nt
C[C@]12CC[C@H](O)CC1=CCC1C2CC[C@]2(C)C(n3cnc4ccccc43)=CCC12 (stereo partly specified) | i | -26 | i | i | ?
N#C/C(=C\c1ccc(O)c(O)c1)C(=O)c1ccc(O)c(O)c1 | ? | nt | i | i | nt
COc1cccc(CN2CCNc3cnc(Nc4ccccc4)cc3C2)c1 | ? | i | i | i | nt | GPT2 conf=5
Cc1[nH]c(/C=C2\C(=O)Nc3ccccc32)c(C)c1CCC(=O)O | nt | nt | nt | nt | i
Cn1nc(C2CC2)cc1NC(=O)C1CCCC1 | i | i | i | i | nt
CNC(=O)[C@H]1C[C@]2(CCCCN(C)C2=O)N(C(=O)Cc2cccs2)[C@H]1c1ccccc1 | nt | i | nt | nt | nt
Cc1ccccc1NC(=O)c1c(C)oc2ccc(O)c(CN3CCCCCC3)c12 | nt | -26 | i | i | i
O=c1nc(-c2ccccn2)sc2ccccc12 | i | -54 | i | nt | i
CN1CCOc2c(C(=O)NCc3cccnc3)cc(-c3ccccc3F)cc21 | i | -29 | ? | i | i
O=C(CNC(=O)c1ccc(-c2cnc3ccccc3c2)cc1)NCC1CCCCC1 | nt | i | nt | nt | nt
O=[S+]1([O-])c2cccnc2OC(COc2ccccc2)CN1C1Cc2ccccc2C1 (stereo unspecified) | i | i | i | i | nt
Cc1ccn2c(Nc3ccc4c(c3)OCCO4)c(-c3cccs3)nc2c1 | nt | -27 | i | i | i
O=C(NCCc1ccccc1)C1CCCN(Cc2cccc(-c3ccsc3)c2)C1 (stereo unspecified) | nt | i | nt | nt | nt
COc1ccc(CCNC(=O)CS(=O)Cc2nc(-c3ccc(C)cc3)oc2C)c(OC)c1 (stereo unspecified) | nt | -26 | i | i | i
N#CC(=Cc1ccc(O)c(O)c1)C(=O)NCc1ccccc1 | ? | nt | i | i | ?
O=C(O)c1ccc2c(c1)nc(Nc1cccc(Cl)c1)c1ccncc12 | i | -35 | i | ? | ?
CC(C)(C)C(=O)N1CCCC(C(=O)N2CCC(N3CCOC3=O)CC2)C1 (stereo unspecified) | i | i | i | i | nt
CCCCCCCCn1cc(CN(CC)CC)c2cc(-c3cnc(N)nc3)ccc21 | ? | -35 | ? | nt | ?
O=C(NCc1ccccc1)c1cn2cc(-c3ccc(C(F)(F)F)cc3)sc2n1 | i | i | i | i | nt
Cc1cn(C)c(CC(=O)N2CCN(c3cccc(Cl)c3)CC2)c1C(=O)O | nt | -26 | i | i | i
CC(C(=O)NCc1ccccc1)n1ccc2cc(S(=O)(=O)N3CCCC3)ccc21 (stereo unspecified) | nt | -27 | i | i | i
